Screens deposited in PubChem by National Center for Advancing Translational Sciences (NCATS).
Compounds with a hit are over-represented: about 2.4% of the library has one in this group of screens.
POLB inh: qHTS Assay for Inhibitors of DNA Polymerase Beta | P06746 | Pol beta primer extension/strand displacement, fluorescence kinetic | Potency, µM (doses to about 114 µM), usual class: inhibitors | 1.3% of 340,000 active
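Preincubation: enzyme (10 nM) with compound, 15 min, RT. Reaction: substrate added to 50 nM final. Reads: 0 and 10 min. Analysis: normalized, Hill fit.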
FEN1 inh: qHTS Assay for the Inhibitors of Human Flap endonuclease 1 (FEN1) | P39748 | Recombinant FEN1 flap cleavage, fluorescence, 15 min | Potency, µM (series often up to 114 µM), most hits filed as inhibitors | 0.35% of 390,000 active | AID 588795, 2011; note: nearly all actives have a fitted effect of over 65% in size
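Steps: FEN1 (10 nM) dispensed; compound added by pin tool; 15 min at room temperature; substrate added to 50 nM final; reads at 0 min and 15 min; data normalized and fitted (four-parameter Hill).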
Pol kappa inh: qHTS for Inhibitors of Polymerase Kappa; Potency, µM (top dose mostly 107 µM), usual class: inhibitors; purified Pol kappa, fluorescent DNA synthesis assay, 10 min; 0.53% of 400,000 active; DNA polymerase kappa (Homo sapiens), Q9UBT6
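10 nM Pol kappa preincubated 15 min at room temperature with compounds, then reaction started with substrate at 50 nM final. Fluorescence read kinetically at 0 and 10 min; buffer-only wells served as negative control.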
WRN helicase inh-1: qHTS for Inhibitors of WRN Helicase. Bifunctional 3'-5' exonuclease/ATP-dependent helicase WRN (Homo sapiens), Q14191. WRN helicase unwinding, fluorescent forked duplex, kinetic. Potency, µM (doses to about 114 µM), most hits filed as inhibitors. 0.46% of 360,000 active; note: nearly all actives have a fitted effect of over 55% in size
Target sequence (Q14191 whole entry, looked up): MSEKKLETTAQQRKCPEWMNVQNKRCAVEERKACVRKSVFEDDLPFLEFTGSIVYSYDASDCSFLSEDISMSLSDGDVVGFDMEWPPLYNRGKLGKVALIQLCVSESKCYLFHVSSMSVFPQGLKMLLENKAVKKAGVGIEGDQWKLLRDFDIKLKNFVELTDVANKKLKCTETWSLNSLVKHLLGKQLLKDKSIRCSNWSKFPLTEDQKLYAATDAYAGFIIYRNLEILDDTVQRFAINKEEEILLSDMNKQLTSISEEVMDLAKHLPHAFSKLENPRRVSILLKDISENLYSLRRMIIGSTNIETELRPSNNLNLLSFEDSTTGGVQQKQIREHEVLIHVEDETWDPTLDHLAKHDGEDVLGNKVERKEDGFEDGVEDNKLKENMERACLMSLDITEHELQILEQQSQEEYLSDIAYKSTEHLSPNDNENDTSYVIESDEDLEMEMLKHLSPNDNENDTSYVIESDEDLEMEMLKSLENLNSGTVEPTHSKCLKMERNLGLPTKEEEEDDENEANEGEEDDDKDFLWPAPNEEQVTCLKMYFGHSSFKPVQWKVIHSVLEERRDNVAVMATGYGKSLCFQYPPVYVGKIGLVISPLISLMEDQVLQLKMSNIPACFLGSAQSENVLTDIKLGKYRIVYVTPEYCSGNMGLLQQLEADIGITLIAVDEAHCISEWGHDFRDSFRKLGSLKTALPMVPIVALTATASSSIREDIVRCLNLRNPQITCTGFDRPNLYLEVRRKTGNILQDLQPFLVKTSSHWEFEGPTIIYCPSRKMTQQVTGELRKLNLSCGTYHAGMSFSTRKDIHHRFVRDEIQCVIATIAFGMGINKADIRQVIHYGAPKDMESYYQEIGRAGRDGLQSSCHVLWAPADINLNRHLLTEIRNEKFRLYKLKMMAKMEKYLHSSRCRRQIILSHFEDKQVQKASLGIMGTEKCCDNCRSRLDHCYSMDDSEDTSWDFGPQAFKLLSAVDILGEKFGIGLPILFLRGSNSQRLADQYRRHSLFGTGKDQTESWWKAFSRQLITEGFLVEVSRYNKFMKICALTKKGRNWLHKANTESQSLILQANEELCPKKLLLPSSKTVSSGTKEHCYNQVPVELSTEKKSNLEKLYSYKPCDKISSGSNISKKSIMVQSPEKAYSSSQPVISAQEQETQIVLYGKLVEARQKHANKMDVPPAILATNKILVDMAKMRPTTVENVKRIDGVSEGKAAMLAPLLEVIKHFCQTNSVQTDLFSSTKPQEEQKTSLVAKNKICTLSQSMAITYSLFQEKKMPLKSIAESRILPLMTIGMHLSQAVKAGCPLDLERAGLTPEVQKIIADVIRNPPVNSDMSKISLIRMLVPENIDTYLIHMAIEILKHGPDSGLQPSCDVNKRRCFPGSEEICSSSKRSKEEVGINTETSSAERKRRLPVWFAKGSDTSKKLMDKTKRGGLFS
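Enzyme (20 nM final) and test compound sit together 15 min at room temperature before substrate addition. Substrate is a single-forked duplex oligonucleotide (100 nM) labelled with fluorophore and quencher, with 2 mM ATP; helicase unwinding raises red fluorescence, read kinetically.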
POLH inh: qHTS for Inhibitors of Polymerase Eta | 1.2% of 390,000 active | DNA polymerase eta (Homo sapiens), Q9Y253 | recombinant Pol eta, fluorescent DNA replication assay | AID 588591, 2011 | Potency, µM (highest dose often 114 µM), actives largely listed as inhibitors
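Pol eta (10 nM) was preincubated with compounds for 15 min at room temperature, after which fluorescent replication substrate (50 nM final) was added to start the reaction. Fluorescence was read kinetically at 0 and 10 min.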
Pol iota inh: qHTS for Inhibitors of Polymerase Iota | DNA polymerase iota (Homo sapiens), Q9UNA4 | Pol iota fluorescent replication assay, 10 min | Potency, µM (doses to about 115 µM), usual class: inhibitors | 1% of 390,000 active
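Pol iota at 10 nM preincubated 15 min with compounds at room temperature; reaction started with fluorescent substrate, 50 nM final. Fluorescence read kinetically at 0 and 10 min; buffer-only wells as negative control.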
WRN helicase inh-2: qHTS for Inhibitors of WRN Helicase: Confirmatory Assay for Cherry-picked Compounds | AID 720497, 2013 | shares compounds with WRN helicase inh-1 | 63% of 610 active | WRN helicase DNA unwinding, fluorescence kinetic | Potency, µM (doses to about 57.1 µM), hits mostly inhibitors; note: nearly all actives have a fitted effect of over 65% in size
TO displacement: qHTS for Inhibitors of WRN Helicase: Thiazole Orange DNA Binding Counterscreen; thiazole orange DNA binding displacement, fluorescence; shares compounds with WRN helicase inh-1; 10% of 610 active; AID 720499, 2013; Potency, µM (titrated, usually from 57.1 µM), most hits filed as inhibitors;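 note: drop in dye fluorescence marks compound binding to DNA; nearly all actives have a fitted effect of over 60% in size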
BLM counter: qHTS for Inhibitors of WRN Helicase: BLM Helicase Counterscreen for WRN Inhibitors. 60% of 610 active. shares compounds with WRN helicase inh-1. AID 720503, 2013. Potency, µM (doses to about 57.1 µM), actives largely listed as inhibitors. Recombinant BLM helicase DNA unwinding, red fluorescence; note: nearly all actives have a fitted effect of over 60% in size
A number is an active result; i = inactive; ? = inconclusive; nt = not tested or not shown. Calls come from the whole dose curve; as a rule, active = well fitted curve in the direction sought with a large enough effect; inconclusive = small, poorly fitted or top-dose-only effect, or another doubt; inactive = no such curve, though single readings can be large; an effect the other way counts as inactive or inconclusive.

SMILES	POLB inh	FEN1 inh	Pol kappa inh	WRN helicase inh-1	POLH inh	Pol iota inh	WRN helicase inh-2	TO displacement	BLM counter
Cc1oc(-c2ccc(Cl)cc2)nc1CSc1nnc(C)n2c1cc1sccc12	i	i	i	nt	i	i	nt	nt	nt
NC(=O)c1ccsc1NC(=O)COC(=O)c1ccncc1	nt	i	i	i	i	?	nt	nt	nt
Cc1ccc(-c2nc3c(C)cccn3c2Nc2ccccc2C)s1	i	i	i	nt	i	i	nt	nt	nt
O=C(Nc1nccs1)c1ccc(Br)o1	i	i	i	i	i	i	nt	nt	nt
Cc1cc(C)c(CSc2nnc(C)n3c2cc2occc23)c(C)c1	?	i	i	nt	i	i	nt	nt	nt
Cc1ccc(NC2c3ncccc3C(=O)N2c2ccccc2C)cc1C (centres undefined)	i	i	i	44.7µM	i	56.2µM	i	i	i
c1ccc(Oc2nc(NC3CCCCC3)c3[nH]cnc3n2)cc1	nt	nt	i	nt	nt	nt	nt	nt	nt
O=C(Cc1ccccc1)N/N=C/c1ccc(OC(=O)/C=C\c2ccco2)cc1	i	i	?	i	i	?	nt	nt	nt
Cc1ccc(-n2nc(C)c3c(C(=O)NCc4ccc(F)cc4)cc(C)nc32)cc1	i	i	i	nt	?	i	nt	nt	nt
Cc1ccc(CCNC(=O)c2cc3sccc3n2Cc2ccc(F)cc2)cc1	i	i	i	nt	i	i	nt	nt	nt
CN1CCN(C(=S)C(=O)Nc2ccc(Br)cc2)CC1	i	?	i	44.7µM	i	i	i	i	i
CN(C)CCCNc1nc2cc(-c3ccc4c(ccn4C)c3)sc2c(=O)n1C	nt	nt	nt	?	nt	nt	24.1µM	24.1µM	i
O=C(CSc1nc2c(cnn2-c2ccccc2)c(=O)[nH]1)N1CCCCC1	i	i	i	i	i	i	nt	nt	nt
CC(C)CS(=O)(=O)c1oc(-c2ccc(F)cc2)nc1S(=O)(=O)c1ccccc1	i	i	i	nt	i	?	nt	nt	nt
C=CCn1c(SCC(=O)c2ccc(O)c(O)c2)nnc1-c1ccc(C)cc1	nt	i	?	?	?	?	19.2µM	i	?
O=C1C2CC=CCC2C(=O)N1c1ncn[nH]1 (centres undefined)	i	i	i	i	i	i	nt	nt	nt
COc1ccc(-c2nc3cnc(N(C)C)nc3n(CCC#N)c2=O)cc1	nt	nt	i	nt	nt	nt	nt	nt	nt
CNc1ccccc1C(C)(C)c1cc(-c2cccc(Br)c2)no1	i	i	i	79.4µM	?	?	?	i	?
O=C1OC(c2ccc3ccccc3c2O)(c2ccc3ccccc3c2O)c2ccccc21	nt	?	?	?	25.1µM	?	?	24.1µM	i
CN1CCc2nc3sc(C(=O)Nc4ccccc4C(F)(F)F)c(N)c3cc2C1	i	i	i	nt	i	i	nt	nt	nt
CC(C)(C)N(Cc1ccc2c(c1)OCO2)C(=O)/C=C\S(=O)c1ccccc1 (centres undefined)	nt	i	i	?	i	i	12.1µM	i	24.1µM
COc1ccc2cc3cc(C(=O)NCc4cccs4)oc3nc2c1	22.4µM	?	i	39.8µM	?	?	24.1µM	i	15.2µM
COc1ccccc1N1CCN(S(=O)(=O)CCNC(=O)Cc2ccc(Cl)cc2)CC1	i	i	i	nt	i	i	nt	nt	nt
CCCCC1=CC2=C(c3ccco3)C(=O)C(C)(OC(=O)c3ccc(OC)cc3)C(=O)C2=CN1C1CCCCC1 (centres undefined)	?	i	i	i	i	i	nt	nt	nt
Cc1nc2cnc(N3CCNCC3)nc2n(CCC#N)c1=O	nt	nt	i	nt	nt	nt	nt	nt	nt
SMILES	POLB inh	FEN1 inh	Pol kappa inh	WRN helicase inh-1	POLH inh	Pol iota inh	WRN helicase inh-2	TO displacement	BLM counter
Cc1ncnc2nc[nH]c12	nt	i	i	nt	nt	i	nt	nt	nt
CCc1ccc2c(c1)C(NC(C)=O)C(=O)N2CCN1CCOCC1 (centres undefined)	i	?	i	44.7µM	?	2.24µM	?	i	19.2µM
CC1(C)OC(=O)C(=CNc2cccc(O)c2)C(=O)O1	i	i	i	i	i	i	nt	nt	nt
NC(=S)N=Nc1c(O)[nH]c2ccc(F)cc12	i	i	i	i	i	i	nt	nt	nt
CCCN1C(=O)/C(=C/C=C2\N(CC)c3ccccc3C2(C)C)SC1=S	i	?	i	18.9µM	56.2µM	i	21.5µM	i	21.5µM
CN(C(=O)CSc1nc2ccc(NC(=O)c3ccco3)cc2s1)c1ccccc1	i	i	i	nt	i	i	nt	nt	nt
CCOc1ccc(C(=O)Nc2ccc(-c3nc4cc(C)ccc4o3)cc2)cc1	i	i	i	nt	i	i	nt	nt	nt
O=S(=O)(c1ccc(F)cc1)N1CCN(c2nc(-c3cccs3)nc3cc(Cl)ccc23)CC1	nt	i	i	nt	nt	i	nt	nt	nt
